Binding signal data for 39 molecules are collected here from PMC9911399, “Two distinct binding modes provide the RNA-binding protein RbFox with extraordinary sequence specificity”.

Where a chain is given by its changes, count along the chain named. Over roughly 16,000 sequences, “ka relative to ugcaugu” has its median near 0.096; the highest 2% begin near 0.35. This excerpt belongs to a sample that is enriched for the highest values.

The labels stand for the following.
T1: RBFOX1 RRM RbFoxmut (Fox-RRM*) (Homo sapiens, UniProt Q9NWB1 109-208, R118D;E147R;N151S;E152T)
T1 sequence: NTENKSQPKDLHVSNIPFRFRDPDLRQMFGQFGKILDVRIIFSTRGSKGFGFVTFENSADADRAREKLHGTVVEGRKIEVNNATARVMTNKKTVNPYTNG

B1: UGCUUUG (DNA:RNA)
RNA: GGGAGACCGGAAUUCAGAUUGUCCUGCUUUGUUAAAUCCCGUCGUAGCCACCA
DNA 1: CAATCTGAATTCCGGTCTCCC
DNA 2: TGGTGGCTACGACGGGATT
B2: CUGAGUG (DNA:RNA)
RNA: B1 RNA with U25C, G26U, C27G, U28A, U29G
DNA 1: CAATCTGAATTCCGGTCTCCC
DNA 2: TGGTGGCTACGACGGGATT
B3: UCACCCA (DNA:RNA)
RNA: B1 RNA with G26C, C27A, U28C, U29C, U30C, G31A
DNA 1: CAATCTGAATTCCGGTCTCCC
DNA 2: TGGTGGCTACGACGGGATT
B4: UAGGGAC (DNA:RNA)
RNA: B1 RNA with G26A, C27G, U28G, U29G, U30A, G31C
DNA 1: CAATCTGAATTCCGGTCTCCC
DNA 2: TGGTGGCTACGACGGGATT
B5: ACCAGGG (DNA:RNA)
RNA: B1 RNA with U25A, G26C, U28A, U29G, U30G
DNA 1: CAATCTGAATTCCGGTCTCCC
DNA 2: TGGTGGCTACGACGGGATT
B6: CACCAGG (DNA:RNA)
RNA: B1 RNA with U25C, G26A, U28C, U29A, U30G
DNA 1: CAATCTGAATTCCGGTCTCCC
DNA 2: TGGTGGCTACGACGGGATT
B7: AGGGUUG (DNA:RNA)
RNA: B1 RNA with U25A, C27G, U28G
DNA 1: CAATCTGAATTCCGGTCTCCC
DNA 2: TGGTGGCTACGACGGGATT
B8: GAGGUUG (DNA:RNA)
RNA: B1 RNA with U25G, G26A, C27G, U28G
DNA 1: CAATCTGAATTCCGGTCTCCC
DNA 2: TGGTGGCTACGACGGGATT
B9: CCCCAGG (DNA:RNA)
RNA: B1 RNA with U25C, G26C, U28C, U29A, U30G
DNA 1: CAATCTGAATTCCGGTCTCCC
DNA 2: TGGTGGCTACGACGGGATT
B10: CAGGUUG (DNA:RNA)
RNA: B1 RNA with U25C, G26A, C27G, U28G
DNA 1: CAATCTGAATTCCGGTCTCCC
DNA 2: TGGTGGCTACGACGGGATT
B11: GAGGAGG (DNA:RNA)
RNA: B1 RNA with U25G, G26A, C27G, U28G, U29A, U30G
DNA 1: CAATCTGAATTCCGGTCTCCC
DNA 2: TGGTGGCTACGACGGGATT
B12: ACCGAGG (DNA:RNA)
RNA: B1 RNA with U25A, G26C, U28G, U29A, U30G
DNA 1: CAATCTGAATTCCGGTCTCCC
DNA 2: TGGTGGCTACGACGGGATT
B13: AGGGGGG (DNA:RNA)
RNA: B1 RNA with U25A, C27G, U28G, U29G, U30G
DNA 1: CAATCTGAATTCCGGTCTCCC
DNA 2: TGGTGGCTACGACGGGATT
B14: UCCCCAC (DNA:RNA)
RNA: B1 RNA with G26C, U28C, U29C, U30A, G31C
DNA 1: CAATCTGAATTCCGGTCTCCC
DNA 2: TGGTGGCTACGACGGGATT
B15: CUACCCG (DNA:RNA)
RNA: B1 RNA with U25C, G26U, C27A, U28C, U29C, U30C
DNA 1: CAATCTGAATTCCGGTCTCCC
DNA 2: TGGTGGCTACGACGGGATT
B16: GUGUCAG (DNA:RNA)
RNA: B1 RNA with U25G, G26U, C27G, U29C, U30A
DNA 1: CAATCTGAATTCCGGTCTCCC
DNA 2: TGGTGGCTACGACGGGATT
B17: AUACAAG (DNA:RNA)
RNA: B1 RNA with U25A, G26U, C27A, U28C, U29A, U30A
DNA 1: CAATCTGAATTCCGGTCTCCC
DNA 2: TGGTGGCTACGACGGGATT
B18: CAAUGCG (DNA:RNA)
RNA: B1 RNA with U25C, G26A, C27A, U29G, U30C
DNA 1: CAATCTGAATTCCGGTCTCCC
DNA 2: TGGTGGCTACGACGGGATT
B19: GGGAUGA (DNA:RNA)
RNA: B1 RNA with U25G, C27G, U28A, U30G, G31A
DNA 1: CAATCTGAATTCCGGTCTCCC
DNA 2: TGGTGGCTACGACGGGATT
B20: CGCGCUU (DNA:RNA)
RNA: B1 RNA with U25C, U28G, U29C, G31U
DNA 1: CAATCTGAATTCCGGTCTCCC
DNA 2: TGGTGGCTACGACGGGATT
B21: AGAAGCG (DNA:RNA)
RNA: B1 RNA with U25A, C27A, U28A, U29G, U30C
DNA 1: CAATCTGAATTCCGGTCTCCC
DNA 2: TGGTGGCTACGACGGGATT
B22: CUCCUCC (DNA:RNA)
RNA: B1 RNA with U25C, G26U, U28C, U30C, G31C
DNA 1: CAATCTGAATTCCGGTCTCCC
DNA 2: TGGTGGCTACGACGGGATT
B23: CUGCAUC (DNA:RNA)
RNA: B1 RNA with U25C, G26U, C27G, U28C, U29A, G31C
DNA 1: CAATCTGAATTCCGGTCTCCC
DNA 2: TGGTGGCTACGACGGGATT
B24: UGCAAUC (DNA:RNA)
RNA: B1 RNA with U28A, U29A, G31C
DNA 1: CAATCTGAATTCCGGTCTCCC
DNA 2: TGGTGGCTACGACGGGATT
B25: CCUGCAU (DNA:RNA)
RNA: GGGAGACCGGAAUUCAGAUUGUCCCCUGCAUUUAAAUCCCGUCGUAGCCACCA
DNA 1: CAATCTGAATTCCGGTCTCCC
DNA 2: TGGTGGCTACGACGGGATT
B26: CUGCAGA (DNA:RNA)
RNA: B25 RNA with C26U, U27G, G28C, C29A, A30G, U31A
DNA 1: CAATCTGAATTCCGGTCTCCC
DNA 2: TGGTGGCTACGACGGGATT
B27: UGCAUCU (DNA:RNA)
RNA: B1 RNA with U28A, U30C, G31U
DNA 1: CAATCTGAATTCCGGTCTCCC
DNA 2: TGGTGGCTACGACGGGATT
B28: UGAAUCU (DNA:RNA)
RNA: B1 RNA with C27A, U28A, U30C, G31U
DNA 1: CAATCTGAATTCCGGTCTCCC
DNA 2: TGGTGGCTACGACGGGATT
B29: AGCAGCA (DNA:RNA)
RNA: B1 RNA with U25A, U28A, U29G, U30C, G31A
DNA 1: CAATCTGAATTCCGGTCTCCC
DNA 2: TGGTGGCTACGACGGGATT
B30: ACAAAUC (DNA:RNA)
RNA: B25 RNA with C25A, U27A, G28A, C29A, A30U, U31C
DNA 1: CAATCTGAATTCCGGTCTCCC
DNA 2: TGGTGGCTACGACGGGATT
B31: GCGUGGA (DNA:RNA)
RNA: B25 RNA with C25G, U27G, G28U, C29G, A30G, U31A
DNA 1: CAATCTGAATTCCGGTCTCCC
DNA 2: TGGTGGCTACGACGGGATT
B32: UUGGAUC (DNA:RNA)
RNA: B1 RNA with G26U, C27G, U28G, U29A, G31C
DNA 1: CAATCTGAATTCCGGTCTCCC
DNA 2: TGGTGGCTACGACGGGATT
B33: GUGGAGA (DNA:RNA)
RNA: B25 RNA with C25G, C26U, U27G, C29A, A30G, U31A
DNA 1: CAATCTGAATTCCGGTCTCCC
DNA 2: TGGTGGCTACGACGGGATT
B34: GUGGAUU (DNA:RNA)
RNA: B25 RNA with C25G, C26U, U27G, C29A, A30U
DNA 1: CAATCTGAATTCCGGTCTCCC
DNA 2: TGGTGGCTACGACGGGATT
B35: GUGGAUG (DNA:RNA)
RNA: B1 RNA with U25G, G26U, C27G, U28G, U29A
DNA 1: CAATCTGAATTCCGGTCTCCC
DNA 2: TGGTGGCTACGACGGGATT
B36: UUGGAUG (DNA:RNA)
RNA: B1 RNA with G26U, C27G, U28G, U29A
DNA 1: CAATCTGAATTCCGGTCTCCC
DNA 2: TGGTGGCTACGACGGGATT
B37: UUGGAUU (DNA:RNA)
RNA: B25 RNA with C25U, C26U, U27G, C29A, A30U
DNA 1: CAATCTGAATTCCGGTCTCCC
DNA 2: TGGTGGCTACGACGGGATT
B38: UUGGAGA (DNA:RNA)
RNA: B25 RNA with C25U, C26U, U27G, C29A, A30G, U31A
DNA 1: CAATCTGAATTCCGGTCTCCC
DNA 2: TGGTGGCTACGACGGGATT
B39: GUGGAUC (DNA:RNA)
RNA: B25 RNA with C25G, C26U, U27G, C29A, A30U, U31C
DNA 1: CAATCTGAATTCCGGTCTCCC
DNA 2: TGGTGGCTACGACGGGATT

In this experiment the target is T1, RBFOX1 RRM RbFoxmut (Fox-RRM*). Description: EMSA; HiTS-Eq, 1 nM pool, 10 min; buffer printed only for the single-RNA assays: 10 mM Tris pH 7.5, 150 mM NaCl, 3.4 mM EDTA, 0.001% NP-40, 30 C. To be noted: tags: His6 N-terminal (pET28a); label: 5' 32P. An outline of the steps: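 Purified RbFox RRM, wild type or mutant, was incubated for 10 min in 50 µL with 1 nM of a 5′-radiolabelled RNA pool carrying 7 randomized nucleotides, whose flanks were annealed to DNA oligonucleotides, over a series of increasing protein concentrations. Unbound RNA was resolved on 8% native PAGE, cut out, reverse-transcribed, barcoded by PCR and sequenced on an Illumina HiSeq 2500. Relative association constants were derived from changes in read counts for each RNA species versus the control reaction and normalised to the cognate motif.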
For orientation: Mobility shift assays separate free from complexed probe on a gel.
Consider B1, for which the binding signal is 0.179 KA relative to UGCAUGU. For B2 the value was 0.142 KA relative to UGCAUGU; for B3, 0.0824 KA relative to UGCAUGU. Consider B4, for which the binding signal was 0.0789 KA relative to UGCAUGU. The value for B5 was 0.0771 KA relative to UGCAUGU. As to B6, the binding signal is 0.0996 KA relative to UGCAUGU. For B7 the value was 0.578 KA relative to UGCAUGU.

As for B8, the binding signal is 0.552 KA relative to UGCAUGU. The value for B9 was 0.0949 KA relative to UGCAUGU. The value for B10 was 0.371 KA relative to UGCAUGU; that for B11 was 0.0833 KA relative to UGCAUGU; that for B12 was 0.0689 KA relative to UGCAUGU. On to B13, for which the binding signal is 0.104 KA relative to UGCAUGU.

As to B14, the binding signal is 0.118 KA relative to UGCAUGU. The value for B15 was 0.0609 KA relative to UGCAUGU; that for B16 was 0.137 KA relative to UGCAUGU. For B17, the binding signal is 0.0924 KA relative to UGCAUGU. For B18 the value was 0.13 KA relative to UGCAUGU; for B19, 0.267 KA relative to UGCAUGU; for B20, 0.1 KA relative to UGCAUGU.

As to B21, the binding signal is 0.107 KA relative to UGCAUGU. Consider B22, for which the binding signal was 0.0813 KA relative to UGCAUGU. The value for B23 was 0.457 KA relative to UGCAUGU; that for B24 was 0.102 KA relative to UGCAUGU. Regarding B25, the binding signal is 0.139 KA relative to UGCAUGU. The value for B26 was 0.136 KA relative to UGCAUGU. Take B27: the binding signal is 0.727 KA relative to UGCAUGU. Consider B28, for which the binding signal is 0.244 KA relative to UGCAUGU. For B29 the value was 0.14 KA relative to UGCAUGU; for B30, 0.0702 KA relative to UGCAUGU; for B31, 0.092 KA relative to UGCAUGU. For B32 the value was 0.321 KA relative to UGCAUGU; for B33, 0.118 KA relative to UGCAUGU. On to B34, for which the binding signal is 0.1 KA relative to UGCAUGU. Consider B35, for which the binding signal is 1.04 KA relative to UGCAUGU. The value for B36 was 0.61 KA relative to UGCAUGU; that for B37 was 0.106 KA relative to UGCAUGU. For B38, the binding signal is 0.0955 KA relative to UGCAUGU. For B39 the value was 0.357 KA relative to UGCAUGU.
